We go through 1 molecule from PubChem BioAssay (NCATS).

A short description of assay [1]: AP1 Signaling Pathway (AID 357; active = well fitted curve in either direction with a large enough effect, not every such curve was filed as active;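 note: ME-180 reporter cells stimulated with EGF at its EC50 level; % is set by controls: 0 for no effect and ±100 for the full control effect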). To be noted: ME-180 AP-1-bla reporter, EGF-induced, beta-lactamase ratio, 5 h; at 38 µM (top of the series). The method in brief:
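Cells are seeded overnight, exposed to compound titrations and an EC50 level of EGF for 5 hours at 37 °C, then loaded with CCF4 dye for 2.5 hours. Beta-lactamase activity under the AP-1 element is read as a blue/green ratio.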

Assay [2] has as its target Cytochrome P450 1A2 (Homo sapiens) (UniProt P05177). Put plainly: p450-cyp1a2 (AID 410; calls by dose curve;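 note: -100% = full effect of reference inhibitor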). The method in brief: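 Luminescent readout of luciferin formed from Luciferin-ME by human CYP1A2; data normalized against complete inhibition by 57 uM furafylline. Enzyme 20nM, substrate 100uM at Km, 100mM KPO4 buffer, 60 min reaction at room temperature.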
Assay [3] is described as follows: NFAT Signaling Pathway (AID 444; active = well fitted curve in either direction with a large enough effect, not every such curve was filed as active;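 note: carbachol stimulus at about its EC50 of 1 µM final; % is set by controls: 0 for no effect and ±100 for the full control effect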). The following applies: Jurkat NFAT-bla M1, carbachol, beta-lactamase ratio, 5 h; at 38 µM (top of the series). The method in brief:
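Jurkat cells with NFAT-driven β-lactamase reporter and co-expressed M1 receptor, stimulated with carbachol (final 1 uM, ~EC50), compound titration, 5 h at 37 °C. CCF4 loaded 1 h at RT; 460/530 nm ratio gave %activity and AC50.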

A short description of assay [4]: Stat Signaling Pathway (AID 446; active = well fitted curve in either direction with a large enough effect, not every such curve was filed as active;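 note: ME-180 cervical cancer cells given 40 pM IL-6 alongside compound; SIE-controlled beta-lactamase reporter measured as 460/530 nm FRET emission ratio; % is set by controls: 0 for no effect and ±100 for the full control effect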). To be noted: ME-180 (cervical carcinoma) SIE beta-lactamase reporter, IL-6 stimulated, 5 h; at 38 µM (top of the series). The method in brief:
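IL-6/STAT signaling read in ME-180 cells via an SIE beta-lactamase reporter. Stimulus was 40 pM IL-6 (its AC50) for 5 hrs, so both activation and inhibition register.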

The target in assay [5] is Glucocorticoid receptor (Homo sapiens) (UniProt P04150). The experiment in a line: GR-GFP Redistribution (AID 450;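 active = compounds whose dose series gives a full or clear partial fitted curve of increased nuclear translocation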; note: potency is the fitted concentration of half-maximal effect). The following applies: U2OS GR-GFP nuclear translocation, laser cytometry, 2 h.
Glucocorticoid receptor (Homo sapiens), sequence (P04150 whole entry, looked up): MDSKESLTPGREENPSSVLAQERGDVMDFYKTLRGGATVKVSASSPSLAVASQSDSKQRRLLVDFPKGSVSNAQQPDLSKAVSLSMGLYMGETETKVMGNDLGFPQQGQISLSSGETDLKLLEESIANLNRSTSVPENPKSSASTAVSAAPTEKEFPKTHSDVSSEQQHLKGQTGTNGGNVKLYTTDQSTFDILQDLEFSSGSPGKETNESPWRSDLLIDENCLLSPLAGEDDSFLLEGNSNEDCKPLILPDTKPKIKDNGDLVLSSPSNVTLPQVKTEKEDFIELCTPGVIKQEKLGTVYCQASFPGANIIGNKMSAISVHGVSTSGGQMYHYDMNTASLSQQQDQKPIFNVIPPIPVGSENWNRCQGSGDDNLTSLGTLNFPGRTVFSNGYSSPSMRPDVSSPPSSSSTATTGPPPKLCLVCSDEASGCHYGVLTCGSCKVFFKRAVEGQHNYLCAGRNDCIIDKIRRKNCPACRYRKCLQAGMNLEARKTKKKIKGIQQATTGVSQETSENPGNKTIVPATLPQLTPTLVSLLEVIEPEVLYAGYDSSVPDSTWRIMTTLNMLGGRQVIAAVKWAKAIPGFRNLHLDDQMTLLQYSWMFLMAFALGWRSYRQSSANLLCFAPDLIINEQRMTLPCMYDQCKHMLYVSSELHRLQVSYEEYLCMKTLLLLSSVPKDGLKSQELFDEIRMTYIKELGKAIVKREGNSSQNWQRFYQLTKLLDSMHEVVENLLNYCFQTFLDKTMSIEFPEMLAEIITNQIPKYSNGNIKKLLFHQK
The target is the same in assay [6]. Put plainly: GR-EFC Redistribution (AID 451; calls by dose curve; note: potency is the fitted concentration of half-maximal effect). To be noted: CHO-K1 GR-EFC translocation, beta-gal luminescence, 2 h. The procedure, abridged:
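CHO-K1 cells expressing nuclear EA and GR-ED fragments of b-gal; compounds titrated up to 46 uM final, 2 h at 37 C. GR nuclear translocation read as complemented b-gal luminescence after 1 h RT detection.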

The target in assay [7] is Mitogen-activated protein kinase 10 (Mus musculus) (UniProt Q61831). The experiment in a line: JNK3 AlphaScreen Assay (AID 530; active = well fitted curve in either direction with a large enough effect, not every such curve was filed as active;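 note: kinase came from lysate of stimulated human HepG2 cells; signal reports phosphorylation of biotinylated GST-cJun 1-79 at Ser73 with 10 µM ATP; % is set by controls: 0 for no effect and ±100 for the full control effect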). The method in brief:
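Pre-activated (IL-1β/TNFα) JNK3 in HepG2 lysates phosphorylates biotin-GST-cJun(1-79), 10 uM ATP; anti-phospho-cJun(Ser73) AlphaScreen read at room temperature, pH 7.6 Tris buffer. Compounds pre-incubated 15 min as titrations.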
Background: In Alpha technology, singlet oxygen from a donor bead excites a nearby acceptor bead.

The target in assay [8] is 3',5'-cyclic-AMP phosphodiesterase 4B (Homo sapiens) (UniProt Q07343). Put plainly: qHTS Assay for Inhibitors of PDE-IV (AID 607; active = well fitted activation curve with a large enough effect in the main read-out, with a control signal flat, not every such curve was filed as active; note: % of control where 0% means no effect). The procedure, abridged:
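Live HEK293 cells with a modified cyclic nucleotide-gated (CNG) channel report intracellular cAMP via membrane-potential dye fluorescence (ex 535/em 590 nm). Endogenous PDE-IV was targeted. Compounds were tested at up to 22.9 uM final; RO 20-1724 100 uM served as control.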
For orientation: In qHTS, concentration-response curves come from the screen itself.

The target in assay [9] is Guanine nucleotide-binding protein G(i) subunit alpha-1 (Homo sapiens) (UniProt P63096). The experiment in a line: qHTS Assay for Inhibitors of RGS12 GoLoco Motif Activity (Green Fluorophore) (AID 879).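 Note: 0% = labeled peptide with Gαi1 and full inhibition = labeled peptide alone without protein; negative values mean loss of peptide binding seen as reduced polarization.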 The procedure, abridged:
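Fluorescence polarization assay: 50 nM Gαi1 with 10 nM FITC-labeled RGS12 GoLoco peptide in 10 mM Tris pH 7.5, 150 mM NaCl, 0.1 mM GDP, 0.05% NP40, 10 min at room temperature with compound.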

The target of assay [10] is Cytochrome P450 2C9 (Homo sapiens) (UniProt P11712). Put plainly: qHTS Assay for Inhibitors and Substrates of Cytochrome P450 2C9 (AID 883). Note: % is set by controls: 0 for no effect and ±100 for the full control effect; nearly all actives have a fitted effect of over 60% in size. The procedure, abridged:
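Signal: luciferase luminescence reporting luciferin produced by CYP2C9. Conditions: 10nM enzyme, Luciferin-H 100uM at KM, 25mM KPO4, 37C, 60 min NADPH-driven reaction. Reference: 57uM sulphaphenazole as 100% inhibition.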

The target in assay [11] is Cytochrome P450 2D6 (Homo sapiens) (UniProt P10635). The experiment in a line: qHTS Assay for Inhibitors and Substrates of Cytochrome P450 2D6 (AID 891).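 Note: luciferin methyl ether substrate demethylated by CYP2D6 with NADPH regeneration; % is set by controls: 0 for no effect and ±100 for the full control effect; nearly all actives have a fitted effect of over 60% in size.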 The method in brief:
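Human CYP2D6 (5 nM) with 30 uM Luciferin-ME EGE (at Km) in 100 mM KPO4, compound preincubated 10 min, then NADPH regeneration system for 60 min at room temperature. Luciferin read by luminescence; normalized to 1.43 uM quinidine.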

In assay [12] the target is Cytochrome P450 2C19 (Homo sapiens) (UniProt P33261). Put plainly: qHTS Assay for Inhibitors and Substrates of Cytochrome P450 2C19 (AID 899). Note: % is set by controls: 0 for no effect and ±100 for the full control effect; nearly all actives have a fitted effect of over 60% in size. The procedure, abridged: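 Signal comes from luciferase acting on luciferin released by CYP2C19-mediated hydroxylation of Luciferin-H EGE, 10uM (KM). Assay mix: 5nM enzyme, 50mM KPO4; 60 min at 37C with NADPH regeneration. Data normalized against 57uM ketoconazole.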
Cytochrome P450 2C19 (Homo sapiens), sequence (P33261 whole entry, looked up): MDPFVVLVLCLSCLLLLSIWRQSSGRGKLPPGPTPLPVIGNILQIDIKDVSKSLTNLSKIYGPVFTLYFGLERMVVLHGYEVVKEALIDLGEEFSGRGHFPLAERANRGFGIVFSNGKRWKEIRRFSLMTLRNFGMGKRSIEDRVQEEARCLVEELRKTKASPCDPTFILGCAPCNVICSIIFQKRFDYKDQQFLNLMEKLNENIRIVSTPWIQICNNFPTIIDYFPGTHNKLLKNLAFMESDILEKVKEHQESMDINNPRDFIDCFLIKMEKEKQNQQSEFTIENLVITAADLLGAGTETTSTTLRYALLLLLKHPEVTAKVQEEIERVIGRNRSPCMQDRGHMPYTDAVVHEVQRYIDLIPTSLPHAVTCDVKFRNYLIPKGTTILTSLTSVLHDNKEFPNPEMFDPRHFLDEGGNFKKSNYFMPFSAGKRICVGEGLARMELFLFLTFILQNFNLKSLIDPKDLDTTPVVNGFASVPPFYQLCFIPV

Assay [13] is described as follows: Confirmation and Secondary Assay for Modulators of Hemoglobin Beta Chain Splicing at IVS2 654 locus (AID 910).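 Note: HeLa cells stably carrying EGFP split by mutant beta-globin IVS2-654 intron; % of control where 0% means no effect.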 The method in brief: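 HeLa cells stably expressing EGFP interrupted by β-globin IVS2-654 intron, seeded overnight in Opti-MEM/2% FCS, then treated 2 days at 37 °C. Restored splicing read as total peak GFP intensity per well by laser scanning cytometry (488 nm excitation, 500–520 nm emission); 500 nM antisense PNA as control.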

Assay [14] is described as follows: qHTS Assay for Identification of Small Molecule Agonists for Thrombopoietin (TPO) Signaling Pathway (AID 917). Note: % is set by controls: 0 for no effect and ±100 for the full control effect. The method in brief:
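Murine Ba/F3 cells stably expressing human TPO receptor and a Glycoprotein IIb promoter–luciferase reporter were IL-3-starved overnight, then treated with compounds plus TPO (26 pM final, its EC50) for 24 hrs at 37 C; luminescence was read.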

The nature of assay [15]: Confirmation and Secondary Assay for Modulators of Hemoglobin Beta Chain Splicing at IVS2 705 locus (AID 930).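 Note: HeLa cells stably expressing the EGFP-705 splicing reporter; GFP fluorescence per well restored by corrected splicing of the IVS2-705 intron in EGFP; % of control where 0% means no effect.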 The method in brief:
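HeLa cells stably carrying EGFP interrupted by mutant beta-globin intron 2 (IVS2-705) treated 2 days at 37C with compound; 500 nM antisense PNA as control. Correct splicing read as total peak GFP intensity per well by laser-scanning cytometry.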

Assay [16] concerns the target Muscarinic acetylcholine receptor M1 (Rattus norvegicus) (UniProt P08482). Put plainly: qHTS Assay for Antagonists of Acetylcholine Muscarinic M1 Receptor: Measurement of IP-One Response (AID 944). Note: nearly all actives have a fitted effect of over 75% in size. The procedure, abridged:
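M1-CHO (rat), 2000 cells/well, overnight recovery; cpd 10 min; carbachol EC80 (200 nM), 30 min, HEPES buffer + 50 mM LiCl pH 7.4; IP-One HTRF, Ex 337, Em 620/665 nm.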

In assay [17] the target is Pyruvate kinase (Leishmania mexicana) (UniProt Q27686). Put plainly: qHTS Validation Assay for Inhibitors of Leishmania Mexicana Pyruvate Kinase (AID 945).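 Note: 0% = DMSO only neutral control wells.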 The procedure, abridged: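 Eight-point qHTS titrations in triplicate, data normalized to DMSO neutral control. Reaction: 0.2 nM LmPYK E451W mutant, 0.5 mM PEP, 0.1 mM ADP, 7 mM MgCl2, pH 7.2, one hour at room temperature; luminescent ATP detection.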
Pyruvate kinase (Leishmania mexicana), sequence (Q27686 2-499 E452W): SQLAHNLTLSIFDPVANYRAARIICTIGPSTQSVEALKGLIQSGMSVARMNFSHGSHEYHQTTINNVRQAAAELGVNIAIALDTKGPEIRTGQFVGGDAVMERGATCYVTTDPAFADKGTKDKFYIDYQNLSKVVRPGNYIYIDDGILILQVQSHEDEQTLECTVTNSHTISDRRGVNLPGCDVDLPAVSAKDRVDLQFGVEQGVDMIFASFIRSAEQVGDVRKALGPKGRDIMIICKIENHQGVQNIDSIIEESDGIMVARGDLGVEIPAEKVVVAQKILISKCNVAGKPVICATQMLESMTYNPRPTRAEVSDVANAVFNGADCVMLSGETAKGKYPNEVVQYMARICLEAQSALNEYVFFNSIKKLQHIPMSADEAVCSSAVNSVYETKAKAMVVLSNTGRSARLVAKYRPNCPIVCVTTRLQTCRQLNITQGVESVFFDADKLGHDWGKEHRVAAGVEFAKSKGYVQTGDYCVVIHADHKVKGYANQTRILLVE

Assay [18] has as its target Pyruvate kinase PKM (Homo sapiens) (UniProt P14618). Put plainly: qHTS Assay for Activators of Human Muscle Pyruvate Kinase (AID 954; active = well fitted curve in the direction sought with a large enough effect, not every such curve was filed as active;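 note: 0% = uninhibited enzyme and -100% = no enzyme or full thiadiazolimine inhibition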). The procedure, abridged: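 Enzyme was run at intermediate activity so both inhibitors and activators could be detected. ATP formed from ADP and PEP by 0.1 nM human PKM2 during a 1 h room-temperature incubation was quantified by coupled luciferase luminescence.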

In assay [19] the target is Alpha-galactosidase A (Homo sapiens) (UniProt P06280). The experiment in a line: Counterscreen for Glucocerebrosidase Inhibitors: qHTS Assay for Human alpha-Galactosidase at pH 4.5 (AID 992). Note: 0% is about no effect. The method in brief: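 Read-out is 4-methylumbelliferone fluorescence (365 nm excitation, 440 nm emission) after a pH 10 NaOH/glycine stop. Reactions held 2 nM enzyme and 80 uM substrate at pH 4.5 for 20 min at room temperature.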
Alpha-galactosidase A (Homo sapiens), sequence (P06280 whole entry, looked up): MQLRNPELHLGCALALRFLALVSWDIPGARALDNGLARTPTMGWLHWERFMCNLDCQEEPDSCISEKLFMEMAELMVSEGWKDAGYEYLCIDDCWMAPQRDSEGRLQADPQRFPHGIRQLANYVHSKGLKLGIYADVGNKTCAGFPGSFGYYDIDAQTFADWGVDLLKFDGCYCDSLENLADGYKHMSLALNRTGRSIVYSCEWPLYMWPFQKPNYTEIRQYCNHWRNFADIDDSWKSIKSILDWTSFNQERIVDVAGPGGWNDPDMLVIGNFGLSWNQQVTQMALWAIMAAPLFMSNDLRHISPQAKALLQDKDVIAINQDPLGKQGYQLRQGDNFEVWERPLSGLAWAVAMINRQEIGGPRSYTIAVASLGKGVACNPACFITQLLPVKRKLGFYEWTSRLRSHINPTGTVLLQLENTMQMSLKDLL

In assay [20] the target is alpha-glucosidase (Oryza sativa, rice) (UniProt Q653V4). The experiment in a line: Counterscreen for Glucocerebrosidase Inhibitors: qHTS Assay for Rice alpha-Glucosidase at pH 5.0 (AID 997).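 Note: 0% = full activity with enzyme and -100% = basal without enzyme.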 The method in brief: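 Rice alpha-glucosidase (4 nM final) with 400 uM 4-methylumbelliferyl-alpha-D-glucopyranoside in citrate buffer pH 5.0, 20 min at room temperature, stopped at pH 10; fluorescence 365/440 nm, compounds 0.7 nM–77 uM, AC50 from Hill fits.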
In general terms: The purpose of a counterscreen is to sort out artefacts and off-target activity.

A short description of assay [21]: Validation of Assay for Modulators of Lamin A Splicing (AID 1459; active = well fitted curve in the direction sought with a large enough effect in the signal ratio; the % refers to the signal ratio;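 note: cells exposed to compound for two days before reading; 0% is about no effect; ratio rise marks activators and ratio drop marks inhibitors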). The procedure, abridged: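 S3 HeLa cells stably expressing a lamin A-EGFP splicing minigene and DsRed2 were seeded at 600 cells/well in Opti-MEM with 2% FBS, pin-dosed, and incubated 48 hrs at 37 °C, 5% CO2. Laser-scanning cytometry (488 nm) gave GFP/RFP total intensity ratio.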
A short description of assay [22]: qHTS Assay for Lipid Storage Modulators (AID 1519; calls by dose curve). The following applies: Drosophila S3 cells, BODIPY lipid droplet/cell ratio, laser cytometry, cells loaded with oleic acid. The method in brief: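 Cells seeded at 5,000 per well were treated with compounds over a concentration series and loaded with oleic acid (400 uM, as added). Lipid droplet fluorescence (488 nm excitation, 500-530 nm channel) was read by laser-scanning cytometry and normalized to 20 uM Triacsin C.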

“And” between values parts separate entries of the source, which are not always exact repeats. Equal values may be shown once. Results filed as inconclusive are left out. The source made the active and inactive calls. Unless noted, calls come from the whole dose curve; as a rule, active = well fitted curve in the direction sought with a large enough effect; inconclusive = small, poorly fitted or top-dose-only effect, or another doubt; inactive = no such curve, though single readings can be large; an effect the other way counts as inactive or inconclusive.

3',5'-cyclic-AMP phosphodiesterase 4B (Homo sapiens), sequence (Q07343 whole entry, looked up): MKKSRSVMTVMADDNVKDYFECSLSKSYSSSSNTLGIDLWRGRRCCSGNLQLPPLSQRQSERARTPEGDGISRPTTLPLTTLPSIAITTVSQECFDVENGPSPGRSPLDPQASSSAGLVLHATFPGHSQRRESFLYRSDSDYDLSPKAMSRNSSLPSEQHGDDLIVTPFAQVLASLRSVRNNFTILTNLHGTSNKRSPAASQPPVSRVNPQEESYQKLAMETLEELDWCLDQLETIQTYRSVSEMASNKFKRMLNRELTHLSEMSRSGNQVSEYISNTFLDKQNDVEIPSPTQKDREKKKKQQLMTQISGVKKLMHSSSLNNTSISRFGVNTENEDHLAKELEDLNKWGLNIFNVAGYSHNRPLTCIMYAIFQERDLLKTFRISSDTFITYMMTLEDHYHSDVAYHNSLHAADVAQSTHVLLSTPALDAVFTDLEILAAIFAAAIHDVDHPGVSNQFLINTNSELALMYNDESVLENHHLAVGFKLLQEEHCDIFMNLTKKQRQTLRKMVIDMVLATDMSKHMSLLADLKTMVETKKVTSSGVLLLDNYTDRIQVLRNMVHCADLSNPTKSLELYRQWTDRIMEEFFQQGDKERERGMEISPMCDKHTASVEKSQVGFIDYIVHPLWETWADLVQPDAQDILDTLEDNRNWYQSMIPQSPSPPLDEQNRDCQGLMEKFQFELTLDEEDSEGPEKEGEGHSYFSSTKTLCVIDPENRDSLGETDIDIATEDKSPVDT
Cytochrome P450 2C9 (Homo sapiens), sequence (P11712 whole entry, looked up): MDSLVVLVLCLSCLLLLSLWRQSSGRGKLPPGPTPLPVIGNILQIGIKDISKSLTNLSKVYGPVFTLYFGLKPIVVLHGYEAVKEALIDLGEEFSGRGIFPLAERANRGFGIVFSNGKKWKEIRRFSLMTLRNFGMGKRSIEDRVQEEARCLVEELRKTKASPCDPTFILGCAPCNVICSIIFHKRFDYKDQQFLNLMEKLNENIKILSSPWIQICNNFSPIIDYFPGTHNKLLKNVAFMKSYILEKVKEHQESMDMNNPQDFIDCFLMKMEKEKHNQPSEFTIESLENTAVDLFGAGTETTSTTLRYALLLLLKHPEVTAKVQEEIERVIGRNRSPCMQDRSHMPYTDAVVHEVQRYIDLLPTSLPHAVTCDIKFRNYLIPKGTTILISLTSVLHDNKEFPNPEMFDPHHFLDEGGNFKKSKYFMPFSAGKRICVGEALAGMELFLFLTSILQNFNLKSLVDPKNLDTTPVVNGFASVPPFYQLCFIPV
Cytochrome P450 1A2 (Homo sapiens), sequence (P05177 whole entry, looked up): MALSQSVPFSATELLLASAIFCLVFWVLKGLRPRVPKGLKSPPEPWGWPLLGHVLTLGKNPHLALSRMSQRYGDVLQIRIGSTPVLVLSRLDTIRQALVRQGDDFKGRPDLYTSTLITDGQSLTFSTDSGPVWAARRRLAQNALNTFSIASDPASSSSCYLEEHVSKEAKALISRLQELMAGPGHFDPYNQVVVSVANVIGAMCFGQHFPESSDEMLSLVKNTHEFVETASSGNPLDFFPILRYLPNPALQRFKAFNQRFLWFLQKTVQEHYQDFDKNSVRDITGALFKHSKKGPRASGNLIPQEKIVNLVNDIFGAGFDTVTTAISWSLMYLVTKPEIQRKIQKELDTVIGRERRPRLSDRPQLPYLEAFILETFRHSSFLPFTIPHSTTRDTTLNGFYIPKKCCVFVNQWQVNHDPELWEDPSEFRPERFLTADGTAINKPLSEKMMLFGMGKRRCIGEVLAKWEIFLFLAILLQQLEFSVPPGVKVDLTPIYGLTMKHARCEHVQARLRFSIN
Guanine nucleotide-binding protein G(i) subunit alpha-1 (Homo sapiens), sequence (P63096 whole entry, looked up): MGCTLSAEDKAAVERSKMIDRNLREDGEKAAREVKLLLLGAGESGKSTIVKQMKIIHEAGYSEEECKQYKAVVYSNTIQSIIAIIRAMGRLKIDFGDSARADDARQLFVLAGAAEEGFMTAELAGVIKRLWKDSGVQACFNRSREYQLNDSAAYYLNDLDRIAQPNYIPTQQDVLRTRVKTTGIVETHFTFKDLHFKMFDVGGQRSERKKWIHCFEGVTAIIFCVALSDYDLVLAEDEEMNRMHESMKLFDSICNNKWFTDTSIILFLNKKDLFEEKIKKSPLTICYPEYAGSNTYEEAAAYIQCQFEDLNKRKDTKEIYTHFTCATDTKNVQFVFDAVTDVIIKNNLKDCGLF
Cytochrome P450 2D6 (Homo sapiens), sequence (P10635 whole entry, looked up): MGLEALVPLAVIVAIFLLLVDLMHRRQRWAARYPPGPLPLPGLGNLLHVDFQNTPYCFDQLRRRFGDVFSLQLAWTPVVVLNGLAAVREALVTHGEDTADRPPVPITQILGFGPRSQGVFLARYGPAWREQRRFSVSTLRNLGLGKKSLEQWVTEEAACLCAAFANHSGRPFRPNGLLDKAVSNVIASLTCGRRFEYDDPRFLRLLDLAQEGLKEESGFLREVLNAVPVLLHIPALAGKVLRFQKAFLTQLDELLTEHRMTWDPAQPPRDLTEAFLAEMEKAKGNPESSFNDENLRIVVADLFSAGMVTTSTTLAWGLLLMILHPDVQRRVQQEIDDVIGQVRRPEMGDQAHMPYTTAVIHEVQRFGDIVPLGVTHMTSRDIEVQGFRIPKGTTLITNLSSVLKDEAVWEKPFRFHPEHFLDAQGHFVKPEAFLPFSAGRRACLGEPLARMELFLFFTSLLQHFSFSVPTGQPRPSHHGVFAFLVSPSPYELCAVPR

`O=C(O)c1cc(=O)c2ccc(Cl)cc2[nH]1`: the activity change, negative = inhibition is -5.86% (inactive) in [1]; 3.07% (inactive) in assay [3]; 4.77% (inactive) and 6.7% (inactive) in assay [22] (at 57.5 µM (top of the series)). The Potency result in assay [2], in assay [7], in assay [8], in [10], in assay [11] and in assay [12] was “inactive” each time. For the same molecule, the Potency result in assay [14], in assay [16] and in assay [17] was “inactive” in each case. Further, the activity, negative = inhibition in [4] is 42.7% (inactive). The Potency in [5] and in assay [6] was > 46 µM (inactive) throughout. Besides, the molecule was called inactive in assay [9], in [13], in assay [15], in assay [18], in assay [19] and in assay [20]. The call in [21] was inactive. Also, the max response in assay [22] (measured here: cell count channel max response) was 15.1% and -2.23%.
